Reference: PubChem BioAssay (NCATS)
Inconclusive results are not listed. Unmarked numbers belong to inactive results. Calls of active or inactive are those of the source. The call rests on the fitted dose curve; in most records, active means well fitted cell-killing curve with a large enough effect; inconclusive means small, poorly fitted or top-dose-only effect, or effect the other way; inactive means no such curve, though single readings can be large or run the other way.

Experiment: Quantitative High-Throughput drug screen in 47 multiple myeloma cell lines against the NCATS MIPE library collection: XG1_PLB cell viability assay (AID 1919866); further: nearly all actives have a fitted effect of over 35% in size
Details: CellTiter-Glo ATP, 48 h; series mostly up to 45.8 µM; viability: at the top concentration
Source text: PI: Beverly A. Mock Ph.D.
Laboratory of Cancer Biology and Genetics,
Center for Cancer Research, National Cancer Institute,
National Institute of Health, Bethesda, Maryland
Drug resistance and disease progression are common in multiple myeloma (MM) patients, underscoring the need for new therapeutic combinations. […] We hypothesized that effective combinations would reduce MYC expression and enhance p16 activity. […] These preclinical data identify potentially useful drug combinations for evaluation in drug-resistant MM and reveal potential mechanisms of combined drug sensitivity.
Described herein is the primary MIPE qHTS used to cherrypick compounds. Validated compounds were then further tested for potential synergistic activiy.
[1] Peat TJ, Gaikwad SM, Dubois W, Gyabaah-Kessie N, Zhang S, Gorjifard S, Phyo Z, Andres M, Hughitt VK, Simpson RM, Miller MA, Girvin AT, Taylor A, Williams D, D'Antonio N, Zhang Y, Rajagopalan A, Flietner E, Wilson K, Zhang X, Shinn P, Klumpp-Thomas C, McKnight C, Itkin Z, Chen L, Kazandijian D, Zhang J, Michalowski AM, Simmons JK, Keats J, Thomas CJ, Mock BA. Drug combinations identified by high-throughput screening promote cell cycle transition and upregulate Smad pathways in myeloma. Cancer Lett. 2023 Aug 1;568:216284. doi: 10.1016/j.canlet.2023.216284. Epub 2023 Jun 24. PMID: 37356470; PMCID: PMC10408729.
SEQUENCE No. (e.g., 1, 2, 3, etc.); […] (e.g., Cells, Incubation, Reagent, etc.); VALUE and DESCRIPTION.
1; Cells; 5 uL; white, solid bottom 1536-well Greiner assay plate.
2; Compounds; 23 nL; Kalypsis pin tool (Wako USA) equipped with a 1536-well pin head to transfer to the assay plates.
3; Incubation; 48 hours; 37C incubation.
4; Reagent;5uL; CellTiter Glo (Promega).
5; Detector; 425V; Luminescence; Viewlux PerkinElmer.
NOTES (numbers refer to Sequence numbers above)
1. The cell-based screening methods employed in this study were like those previously published. Briefly, the corresponding myeloma cell lines were screened in 1,536-well plates with 500 cells, 5-uL per well for inhibition of cell viability (assessed by measuring ATP levels with CellTiterGlo).
2. NCATS MIPE 4.0 library of approved and investigational drugs were added using the Kalypsis pin tool. Wells treated with DMSO only for 100% viability and media only for 0% viability were used as controls.
3. The assay plates were covered and incubated for 48 hours in a 37C, 5% CO2 incubator with controlled humidity.
4. After 48 hours, CellTilter-GloTM luminescent substrate mix (Promega) reagent was added to the assay plate and plates we incubated for 5 min at room temperature.
5. Signal was measured as median relative luminescence units on a ViewLux (PerkinElmer) multiplate reader.
[1] Heske CM, Davis MI, Baumgart JT, Wilson K, Gormally MV, Chen L, Zhang X, Ceribelli M, Duveau DY, Guha R, Ferrer M, Arnaldez FI, Ji J, Tran HL, Zhang Y, Mendoza A, Helman LJ, Thomas CJ. Matrix Screen Identifies Synergistic Combination of PARP Inhibitors and Nicotinamide Phosphoribosyltransferase (NAMPT) Inhibitors in Ewing Sarcoma. Clin Cancer Res. 2017 Dec 1;23(23):7301-7311. doi: 10.1158/1078-0432.CCR-17-1121. Epub 2017 Sep 12. PMID: 28899971; PMCID: PMC6636827.
Potency means the concentration at half of the fitted maximal effect.

Row | Compound | viability | Potency
1 | CC1CC2C3CCC4=CC(=O)C=C[C@]4(C)[C@@]3(F)[C@@H](O)C[C@]2(C)[C@@]1(O)C(=O)CO (stereo not given in full) | 125% | –
2 | COc1cc(NS(=O)(=O)c2ccc(N)cc2)nc(OC)n1 | 114% | –
3 | CC(C)C1CCC(C(=O)N[C@H](Cc2ccccc2)C(=O)O)CC1 (stereo not given in full) | 107% | –
4 | CCOC(=O)[C@H](CCc1ccccc1)N[C@H]1CS[C@H](c2cccs2)CN(CC(=O)O)C1=O | – | 0.935 µM (active)
5 | NC(N)=NC(N)=NCCc1ccccc1 | – | 7.43 µM (active)
6 | CO[C@@]12[C@H](COC(N)=O)C3=C(C(=O)C(C)=C(N)C3=O)N1C[C@@H]1N[C@@H]12 | – | 20.9 µM (active)
7 | COc1cc([C@@H]2c3cc4c(cc3[C@H](O)[C@H]3COC(=O)[C@H]23)OCO4)cc(OC)c1OC | 26.1% | –
8 | Cc1ccc(S(=O)(=O)N[C@@H](Cc2ccccc2)C(=O)CCl)cc1 | – | 7.43 µM (active)
9 | CNC(=O)c1cc(Oc2ccc(NC(=O)Nc3ccc(Cl)c(C(F)(F)F)c3)cc2)ccn1 | – | 5.9 µM (active)
10 | CNNCc1ccc(C(=O)NC(C)C)cc1 | 129% | –
11 | C#CCN[C@@H]1CCc2ccccc21 | 91.2% | –
12 | O=S(=O)(O)CCS | 120% | –
13 | O=C(N[C@H](CO)[C@H](O)c1ccc([N+](=O)[O-])cc1)C(Cl)Cl | 137% | –
14 | COc1nc(N)nc2c1ncn2[C@@H]1O[C@H](CO)[C@@H](O)[C@@H]1O | 131% | –
15 | CN(C)CCc1c[nH]c2ccc(CS(=O)(=O)N3CCCC3)cc12 | – | 20.9 µM (active)
16 | OCc1ccc(-c2nn(Cc3ccccc3)c3ccccc23)o1 | 93.8% | –
17 | CCOCC(O)COc1ccc(NC(=O)CC[S+](C)C)cc1 (stereo not given) | 124% | –
18 | CCCCc1oc2ccc(NS(C)(=O)=O)cc2c1C(=O)c1ccc(OCCCN(CCCC)CCCC)cc1 | – | 11.8 µM (active)
19 | COC(c1ccccc1)(c1ccccc1)[C@H](Oc1nc(C)cc(C)n1)C(=O)O | 131% | –
20 | CCCN[C@H]1CCc2nc(N)sc2C1 | 109% | –

Row | Compound | viability | Potency
21 | COc1ccc(C(=O)CC(=O)c2ccc(C(C)(C)C)cc2)cc1 | – | 1.66 µM (active)
22 | CNC1CCCN(c2c(F)cc3c(=O)c(C(=O)O)cn(C4CC4)c3c2OC)C1 (stereo not given) | 110% | –
23 | COc1cc2nc(N3CCCN(C)CC3)nc(NC3CCN(Cc4ccccc4)CC3)c2cc1OC | – | 2.96 µM (active)
24 | C[C@@H]1CN(c2c(F)c(N)c3c(=O)c(C(=O)O)cn(C4CC4)c3c2F)C[C@H](C)N1 | 153% [at 23.2 µM] | –
25 | O=c1oc2c(O)c(O)cc3c(=O)oc4c(O)c(O)cc1c4c23 | 129% | –
26 | CN1CCN(c2c(F)cc3c(=O)c(C(=O)O)cn4c3c2OCN4C)CC1 | 127% | –
27 | COc1c(N2CCNC(C)C2)c(F)cc2c(=O)c(C(=O)O)cn(C3CC3)c12 (stereo not given) | 99.6% | –
28 | O=P(O)(O)C(O)(Cc1cccnc1)P(=O)(O)O | 122% | –
29 | CN1CCCC(n2nc(Cc3ccc(Cl)cc3)c3ccccc3c2=O)CC1 (stereo not given) | – | 1.48 µM (active)
30 | Nc1nc(=S)c2[nH]cnc2[nH]1 | – | 0.662 µM (active)
31 | Cc1nnc(C(=O)NC(C)(C)c2nc(C(=O)NCc3ccc(F)cc3)c(O)c(=O)n2C)o1 | 111% | –
32 | CC(C)OC(=O)C(C(=O)OC(C)C)=C1SC=CS1 | 110% | –
33 | C1CCC(C(CC2CCCCN2)C2CCCCC2)CC1 (stereo not given) | – | 13.2 µM (active)
34 | CCOC(=O)[C@H](CCc1ccccc1)N[C@H]1CCc2ccccc2N(CC(=O)O)C1=O | – | 18.7 µM (active)
35 | Cn1nnc2c(C(N)=O)ncn2c1=O | 102% | –
36 | Cc1ncc([N+](=O)[O-])n1CCO | 136% | –
37 | N[C@@H](Cc1ccc(O)c(O)c1)C(=O)O | 127% | –
38 | C[C@@H](CN1CC(=O)NC(=O)C1)N1CC(=O)NC(=O)C1 | – | 14.8 µM (active)
39 | COc1cc(NCc2ccc3nc(N)nc(N)c3c2C)cc(OC)c1OC | – | 3.72 µM (active)
40 | Cc1onc(-c2ccccc2Cl)c1C(=O)N[C@@H]1C(=O)N2[C@@H]1SC(C)(C)[C@@H]2C(=O)O | 123% | –
